Screening results: PubChem, National Center for Advancing Translational Sciences (NCATS)
This is a sample that favours compounds with a hit; in the whole collection about 9.4% have one here.
AMA1 RON2 block – disrupts binding of P. falciparum AMA1 to RON2; AID 720542; actives 0.2% (n = 360,000); AlphaScreen AMA1-biotinylated RON2 peptide binding; Potency, µM (titrated, usually from 58.2 µM), without a hit: top-dose activity change, negative = inhibition, usual class: inhibitors;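 also: 0% = vehicle wells and -100% = peptide control; nearly all actives have a fitted effect of over 45% in size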
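AMA1 (3D7) with his tag at 25 nM final met compounds first, then biotinylated RON2 peptide at 25 nM; detection used donor plus acceptor beads, 10 µg/mL apiece, read by AlphaScreen after 30 min at room temperature.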
SARS PLpro yeast – SARS-CoV PLP inhibition in yeast | AID 485353 | actives 0.19% (n = 330,000) | Potency, µM (top dose mostly 32.9 µM), for the others: at the highest dose activity, positive = growth rescue, actives largely listed as activators | S. cerevisiae expressing SARS-CoV PLpro, growth rescue; calls by dose curve; also: 0% is about no effect; nearly all actives have a fitted effect of over 55% in size
Pf growth 48h – P. falciparum growth inhibition at 48 hours (one generation); Potency, µM (series often up to 28.7 µM), for inactives: at the highest dose activity change, negative = inhibition, usual class: inhibitors; actives 5.9% (n = 310,000); P. falciparum luciferase growth in erythrocytes, 48 h; also: % is scaled to controls: 0 for no effect and ±100 for the full control effect
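Erythrocytes infected with P. falciparum carrying an integrated firefly luciferase reporter (2% hematocrit, 0.1% parasitemia final) were exposed to compounds in RPMI 1640 with 0.5% Albumax at 37 C, 5% CO2. Growth inhibition was scored as reduced luminescence.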
Pf growth 96h – P. falciparum growth inhibition at 96 hours. Potency, µM (doses to about 28.7 µM), for the others: top-dose activity change, negative = inhibition, actives largely listed as inhibitors. P. falciparum luciferase reporter growth, 96 h. actives 6.9% (n = 320,000); also: % is scaled to controls: 0 for no effect and ±100 for the full control effect
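Parasite growth measured via integrated firefly luciferase reporter in P. falciparum. Infected erythrocytes at 2% hematocrit, 0.05% parasitemia final were treated 96 hours at 37 C under 5% CO2, and luminescence was read.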
* hit, by the source's call; ? = inconclusive; / = no result given; [ ] = remark or other dose. Unless noted, calls follow the shape of the dose curve; as a rule, active = well fitted curve in the direction sought with a large enough effect; inconclusive = small, poorly fitted or top-dose-only effect, or another doubt; inactive = no such curve, though single readings can be large; an effect the other way counts as inactive or inconclusive. Potency is read from the fitted curve at half-maximal effect.

SMILES | AMA1 RON2 block | SARS PLpro yeast | Pf growth 48h | Pf growth 96h
O=C(NNc1nc(-c2ccc(Br)cc2)cs1)c1ccco1 | 79.7% | 0.8% | 1.65µM* | -28.9%
Cc1ccc(C(C(=O)NC2CCCCC2)N(Cc2ccco2)C(=O)Cc2c[nH]c3ccccc23)o1 (stereo not drawn) | -18.0% | -5.7% | 13.1µM* | ?
Cc1ccc(S(=O)(=O)N2CCOCC2)cc1C(=O)OC1CCOC1=O (stereo not drawn) | -3.8% | -0.2% | 31.3% | 21.5%
CCOC(=O)c1ccc(-c2c(-c3ccccc3OC)sc3cc4c(cc23)OCO4)cc1F | 42.2% | -4.5% | 1.85µM* | ?
Cc1ccc(NC(=O)COC(=O)CCNS(=O)(=O)c2c(Cl)cccc2Cl)cc1 | 23.1% | -2.1% | / | /
CCSc1nc2c(c(=O)[nH]c(=O)n2C)n1CC(O)COc1ccccc1C (stereo not drawn) | -4.9% | 2.7% | ? | 23.9%
COc1ccc(/C=C/CN2CCN(CC(C)C)C(CCO)C2)cc1 (stereo not drawn) | 2.3% | 0.9% | ? | 4.15µM*
Cc1cc(-n2c(C)cc(C(=O)CN3C(=O)NC4(CCCCCC4)C3=O)c2C)no1 | -4.3% | 1.4% | 11.7µM* | -14.9%
CCCC(=O)N(Cc1cccnc1)c1nc2c(OC)ccc(Cl)c2s1 | 1.5% | 26.2% | ? | 11.7µM*
COc1cccc(OC)c1C(=O)NC(C)CCc1ccccc1 (stereo not drawn) | -3.8% | -20.0% | 23.9% | ?
Cn1nnnc1SCC(=O)N1CCOCC1 | 10.7% | -0.6% | 7.4% | ?
Cc1ccccc1C(=O)NC(=S)Nc1ccccc1C(=O)O | 38.0% | 0.2% | 22.9% | 10.4µM*
COc1ccc(/C=C2\COc3ccccc3C2=O)cc1OC | ? | -81.3% | 15.3% | -65.4%
Cc1cccc(C)c1OCCSc1nc2ccccc2n1CC(=O)O | -6.3% | / | 29.7% | 11.7µM*
COc1ccc(Oc2ncccc2[N+](=O)[O-])cc1 | 0.4% | 0.6% | ? | 11.7µM*
CCN(CC)C(=O)Cn1c(=O)n(CCCC(=O)NCc2ccc3c(c2)OCO3)c(=O)c2sccc21 | -0.5% | -2.9% | 10.0% | 13.1%
Cc1ccc(S(=O)(=O)N2CCN(C(=O)c3ccc(Br)o3)CC2)c(C)c1 | -11.3% | -0.1% | 6.57µM* | ?
COc1ccc(-c2nn(-c3ccccc3)cc2/C=N/NC(=O)c2cccc(S(=O)(=O)Nc3ccccc3OC)c2)cc1 | 23.5% | 3.8% | 3.29µM* | 2.33µM*
Cc1[nH]c2ccccc2c1C(=O)CN1C(=O)NC2(CCCCCC2)C1=O | -7.6% | -1.8% | -26.6% | 5.6%
CCN(CC)CCCN1C(=O)C(=O)/C(=C(/O)c2ccc3c(c2)CC(C)O3)C1c1ccncc1 (stereo not drawn) | / | -4.8% | 12.0% | ?
CC(C)n1nnnc1SCC(=O)N1CCOCC1 | -21.8% | 4.6% | 5.0% | 13.1µM*
CCOc1ccc(CN2C(=O)c3ccccc3C2C(=O)NC(C)CC)cc1OC (stereo not drawn) | 2.8% | -0.3% | -4.4% | 152.2%
CCOc1ccc(NC(=O)C2CCC(CNc3c(N4CCCCC4)c(=O)c3=O)CC2)cc1 (stereo not drawn) | -3.7% | 0.5% | 6.57µM* | 5.86µM*
Cn1cccc1Cc1nnc(SCC(=O)NC2CCCC2)n1CCc1ccccc1 | 14.8% | -3.1% | / | 8.28µM*
CCc1ccc(NC(=O)C2=CC(c3ccc(OC)cc3)=NS(=O)(=O)N2C)cc1 | -12.9% | -6.4% | 26.9% | -17.8%
SMILES | AMA1 RON2 block | SARS PLpro yeast | Pf growth 48h | Pf growth 96h
COc1ccc(OCC(=O)Nc2ccc3c(c2)C(=O)NC3=O)cc1 | -11.3% | 1.1% | 20.8% | 11.7µM*
N=C1/C(=C\c2ccc(OC(=O)c3ccc(F)cc3)cc2)C(=O)N=C2SC(N3CCOCC3)=NN12 | 66.3% | -6.3% | 7.9% | 1.65µM*
CC(C)C1CCC(C(=O)NC(Cc2ccccc2)C(=O)O)CC1 (stereo not drawn) | / | / | 1.5% | 21.1%
CC1CN(C(=O)c2cc(S(=O)(=O)N(C)c3ccc(F)cc3)ccc2Cl)CC(C)O1 (stereo not drawn) | 10.8% | 6.9% | -19.9% | -12.8%
CCOC(=O)c1[nH]c2ccccc2c1NC(=O)c1ccc(S(=O)(=O)N2CCCC2)cc1 | -6.9% | 11.8% | ? | 11.7µM*
CN(C)c1cccc2c1c(NC(=O)Nc1ccccc1)nn2C | 5.1% | -1.4% | ? | 9.28µM*
COc1ccc(-n2c(C)cc(C)c(C(C)=O)c2=S)cc1 | ? | 17.4% | 14.7µM* | 11.7µM*
COc1ccc(Nc2nc(Cl)nc(N3CCN(c4ccc(OC)cc4)CC3)n2)cc1 | / | 0.9% | ? | 11.7µM*
Cc1cc2c(c(=O)n1Cc1ccco1)C(c1cccnc1)C(C#N)=C(N)O2 (stereo not drawn) | 3.0% | 10.6% | 0.0% | 9.28µM*
Cc1ccc2cc(CCNC(=O)c3cc4ccccc4o3)c(=O)[nH]c2c1C | 4.1% | -2.6% | ? | ?
Cc1ccc(NC(=O)COC(=O)c2ccc3c(c2)C(=O)N(CCc2ccccc2)C3=O)c(C)c1 | 5.2% | -10.9% | 11.8% | 11.7%
Clc1ncc(CSc2ccccc2)s1 | 69.4% | 0.2% | 0.7% | -15.2%
O=C(N/N=C/c1cc(Br)c(O)c(Br)c1)c1cc2c(ccc3ccccc32)o1 | -9.7% | -21.0% | -17.1% | 13.1µM*
Cc1cccc(NC(=O)CSc2nc3c([nH]c4ccccc43)c(=O)n2C)c1 | -8.0% | 0.4% | 19.3% | ?
Cc1cccc(C)c1NC(=O)/C(=C/c1ccco1)c1ccccc1 | -10.2% | -4.1% | / | 10.4µM*
O=C(Cn1[nH]c(=O)c2ccccc2c1=O)NC1CCN(Cc2ccccc2)CC1 | -12.9% | 4.9% | 13.9% | 163.0%
CCN(Cc1cc2ccccc2[nH]c1=O)C(=O)C(C)C | 26.3% | 4.1% | -2.5% | 0.928µM*
O=c1[nH]c2cc3c(cc2cc1CN(Cc1nnnn1C1CCCC1)C1CCCC1)OCCO3 | -12.7% | 1.7% | / | 9.28µM*
CCOC(=O)Cc1csc(NC(=O)/C=C/c2ccc(Br)o2)n1 | 2.4% | -1.4% | 77.1% | ?
COc1ccc(N2CCCC2)c(NC(=O)COc2ccccc2)c1 | -20.4% | -17.2% | -18.3% | 52.4%
O=S(=O)(NCc1ccccc1)c1ccc2ccccc2c1 | -0.4% | -3.2% | 7.3%[0.00184 µM] | 22.7%
COc1cc2c(cc1OC)[C@@H]1O[C@](CCCCN3C(=O)c4ccccc4C3=O)(C2)Oc2cc(C)n(-c3ccccc3)c(=O)c21 | / | 4.6%[6.58 µM] | 1.07µM* | ?
CC(C)N(C(=O)CSc1nc(Cc2ccccc2)nc2ccccc12)C(C)C | 4.4% | -2.0% | 10.4µM* | -1.6%
Cc1cc(C(=O)CN2C(=O)NC3(CCCCC3)C2=O)c(C)n1-c1ccc2c(c1)OCO2 | -26.3% | -21.4% | ? | 13.1µM*
COc1cccc(C2c3[nH]c4ccccc4c3C[C@H]3C(=O)N(C4CC4)CC(=O)N23)c1 (stereo partly drawn) | -6.4% | -1.2% | 3.29µM* | 1.85µM*
Cc1cccc(C)c1C(=NCCCN(C)C)c1ccccc1 | -7.2% | -12.3% | 9.28µM* | 4.65µM*
O=C(COc1ccccc1)N1CCN(S(=O)(=O)c2ccc(Br)cc2)CC1 | -8.7% | -1.8% | -22.5% | 1.5%
